Measurements from PubChem BioAssay (Tox21).
Where “and” joins values, the source holds several entries; their conditions need not be identical. Equal values may be shown once. Results filed as inconclusive are left out. Some compounds were tested as several samples or in several runs, with calls that do not always agree. Calls of active or inactive are those of the source. Calls follow the shape of the dose curve; as a rule, active = well fitted activation curve with a large enough effect in the repeat runs; inconclusive = weak or mixed curves; inactive = no such curve, though single readings can be large or run the other way.

What follows are compounds tested against Nuclear receptor subfamily 1 group I member 2 (Homo sapiens) (UniProt O75469) (assay: Human pregnane X receptor (PXR) small molecule agonists, qHTS assay (AID 1346982; also: nearly all actives have a fitted effect of over 35% in size)). Conditions: PXR-Luc HepG2, CYP3A4 luciferase reporter, 24 h; series mostly up to 92.4 µM; activation: at the top concentration.
Nuclear receptor subfamily 1 group I member 2 (Homo sapiens), sequence (O75469 whole entry, looked up): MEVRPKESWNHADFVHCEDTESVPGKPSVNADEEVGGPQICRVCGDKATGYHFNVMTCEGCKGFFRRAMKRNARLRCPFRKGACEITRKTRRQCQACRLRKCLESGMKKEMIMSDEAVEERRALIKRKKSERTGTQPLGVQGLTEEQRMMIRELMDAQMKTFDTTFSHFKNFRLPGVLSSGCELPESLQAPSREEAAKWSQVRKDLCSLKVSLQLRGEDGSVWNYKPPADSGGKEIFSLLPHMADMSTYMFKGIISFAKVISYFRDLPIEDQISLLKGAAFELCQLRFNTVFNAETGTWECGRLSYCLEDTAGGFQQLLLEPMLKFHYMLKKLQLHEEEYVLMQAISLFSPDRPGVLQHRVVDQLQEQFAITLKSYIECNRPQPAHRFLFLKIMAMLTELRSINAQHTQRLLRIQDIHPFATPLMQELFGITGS
Text: National Center for Advancing Translational Sciences [NCATS]
NIH Chemical Genomics Center [NCGC]
U.S. Environmental Protection Agency [EPA]
National Institutes of Environmental Health Sciences [NIEHS]
National Toxicology Program [NTP]
The human pregnane X receptor (hPXR) regulates the expression of several drug metabolizing enzymes and induction of these proteins is a major mechanism for developing drug resistance in cancer. One such key enzyme catalyzing the drug metabolism is cytochrome P450 3A4 (CYP3A4). Changes in CYP3A4 expression affect drug metabolism, thereby reducing the therapeutic efficacy and altering toxicological response to a drug and which finally causes adverse drug interaction. To screen Tox21 libraries for compounds that activate hPXR-mediated CYP3A4 gene expression, PXR-Luc HepG2 cells were used.
PXR-Luc HepG2 cells were dispensed at 2,000 per well in 5uL of assay medium containing 5% charcoal-stripped FBS into white solid bottom 1536-well plates (Corning Life Sciences, Corning, NY) using a Multidrop Combi (Thermo Scientific, Waltham, MA) dispenser. The assay plates were incubated at 37 C and 5% CO2 for 5hr, and then 23nL of compounds dissolved in DMSO and positive control were transferred using a Pintool station (Wako, San Diego, CA). The assay plates were incubated at 37C and 5% CO2 for 24hr. For luciferase read, 4uL of ONE-Glo reagent (Promega Corporation, Madison, WI) was added to each well of the assay plates using Flying Reagent Dispenser (FRD, Aurora Discovery, San Diego, CA) and incubated the assay plates at room temperature for 30min. The luminescence signal was quantified using a ViewLux plate reader (Perkin Elmer, Shelton, CT).
% is scaled to controls: 0 for no effect and ±100 for the full control effect; potency is read from the fitted curve at half-maximal effect.

SMILES	Potency	activation
O=C=NC1CCCCC1	9.71 µM (active)	–
CCC(C)(C)c1ccc(O)c(C(C)(C)CC)c1	27 µM (active) and inactive	–
COc1ccc(C(O)(c2cncnc2)C2CC2)cc1 (stereo not given)	–	16% (inactive)
C[N+]1(CCF)[C@@H]2CC[C@H]1CC(OC(=O)C(O)(c1ccccc1)c1ccccc1)C2 (stereo not given in full)	–	0.915% [at 42.5 µM] (inactive)
CC[N+]1(CCOC(=O)C(O)(c2ccccc2)c2ccccc2)CCCCC1	–	-16.6% [at 42.5 µM] (inactive)
C=C(C)C(=O)OCCCCOC(=O)C(=C)C	–	5.86% (inactive)
CCc1cnc(C2=NC(C)(C(C)C)C(=O)N2)c(C(=O)O)c1 (stereo not given)	inactive	–
CCCN(CCOc1c(Cl)cc(Cl)cc1Cl)C(=O)n1ccnc1	7.86 µM (active) and 3.44 µM (active)	–
CCCC[P+](CC)(CCCC)CCCC (tested in a mixture with another compound)	–	-0.479% (inactive)
C[C@H](N)[C@H](O)c1ccc(O)c(O)c1	–	-17.5% [at 42.5 µM] (inactive)
Cc1nnc(-c2ccccc2)c(=O)n1N	–	13% (inactive)
O=P(OCC(Br)CBr)(OCC(Br)CBr)OCC(Br)CBr (stereo not given)	55.2 µM (active) and 51.7 µM (active)	–
Nc1c(Br)cc(Br)c2c1C(=O)c1ccccc1C2=O	–	3.29% [at 19 µM] (inactive)
O=C(O)c1ccc(=O)[nH]c1	–	2.44% [at 42.5 µM] (inactive)
CCC1(CCC(C)C)C(=O)NC(=O)NC1=O	–	-4.97% (inactive)
CC(CC(C(N)=O)(c1ccccc1)c1ccccc1)N(C)C (stereo not given)	–	2.61% [at 42.5 µM] (inactive)
CN(C)N	–	0.931% (inactive)
C[N+]1(CCC(C(N)=O)(c2ccccc2)c2ccccc2)CCCCC1	–	-1.42% [at 42.5 µM] (inactive)
CCCC[N+](CCCC)(CCCC)CCCC	–	18.8% (inactive)
O=C(O)c1cc(Cl)ccc1Cl	–	3.57% (inactive)

SMILES	Potency	activation
CCCCC1C(=O)NC(=O)N(C2CCCCC2)C1=O (stereo not given)	–	-0.8% [at 42.5 µM] (inactive)
COc1cc(C[C@@H](C)N)c(OC)cc1Br	–	-0.443% (inactive)
CC(C)c1ccc(OP(=O)(Oc2ccc(C(C)C)cc2)Oc2ccc(C(C)C)cc2)cc1	4.36 µM (active) and 5.45 µM (active) and 10.9 µM (active)	–
CCSCc1ccccc1OC(=O)NC	–	12.5% (inactive)
COc1cc(CC#N)cc(OC)c1OC	–	13.2% [at 42.5 µM] (inactive)
OCC1CO1 (stereo not given)	inactive	–
CCOC(=O)c1cn2nc(OP(=S)(OCC)OCC)cc2nc1C	30.6 µM (active)	–
CCC1(C2=NCCN2)Cc2ccccc2O1 (stereo not given)	–	28% [at 42.5 µM] (inactive)
Cc1ccccc1	–	-4.67% (inactive)
C#CC(O)(C=CCl)CC (stereo not given)	–	-7.99% [at 42.5 µM] (inactive)
ClCc1ccccc1Cl	–	6.19% (inactive)
COC1CC(=C(c2cccs2)c2cccs2)C[N+](C)(C)C1 (stereo not given)	–	12.3% [at 42.5 µM] (inactive)
Cc1ccc(N)c(C)c1	inactive	–
Clc1ccccc1	24 µM (active)	–
FC(Cl)(Cl)C(F)(Cl)Cl	–	1.72% (inactive)
CCC(C)(C)O	–	17% (inactive)
CN[C@@H](C)[C@H](O)c1ccccc1	–	-7.43% [at 42.5 µM] (inactive)
O=C1NC(=O)C(=O)C(=O)N1	–	2.84% (inactive)
Nc1ccc2c(c1)Cc1ccccc1-2	27.1 µM (active)	–
CC(C)(C#N)C(C)(C)C#N	–	6.21% (inactive)
